# Laboratory results as given in PubChem BioAssay AID493179 (National Center for Advancing Translational Sciences (NCATS), 2011).
# Inconclusive results are not listed. Active and inactive are the calls of the source. Calls follow the shape of the dose curve; as a rule, active = well fitted inhibition curve with a large enough effect; inconclusive = small, poorly fitted or top-dose-only effect; inactive = flat fitted curve, though single readings scatter.
# Assay: Secondary Assay for General miRNAs Modulators and/or Inhibitors/Activators of miR-21: miR-30 Firefly Luciferase Assay for second round cherrypicks
# Conditions: HeLa miR-30 FLuc reporter, luminescence, 48 h
# From the text: MLPCN Grant: 1 R21 NS059478-01 Assay Provider: Qihong Huang, The Wistar Institute NCGC Assay Overview: MicroRNAs (miRNAs) are endogenously encoded small (~20-25 nucleotides), nonprotein-coding RNAs that are involved in post-transcriptional repression of target messenger RNAs (mRNAs) (Le and Hannon, 2004). Estimated to be involved in the regulation of 30% of all protein-coding mRNAs (Filipowicz et al., 2008), miRNAs play a significant role in many biological processes including cellular differentiation and tissue development (Ghildiyal and Zamore, 2009). […] Compounds active in the miR-21 FLuc assay were clustered using Leadscope and active chemical series were prioritized based on chemical properties, potential for medicinal chemistry optimization, and SAR. Within each chemical series, representative compounds were re-acquired to test for activity in a secondary assay based on the quality of their CRC, efficacy, and potency. […]
# NCGC Assay Protocol Summary: Reagents: HeLa cells stably expressing firefly luciferase (FLuc) under the control of a CMV promoter (upstream) and a miR-30 binding sequence directly downstream of the gene. […] After a 15 minute incubation to allow for cell lysis, luciferase activity was measured using a ViewLux CCD imager (PerkinElmer), with an average exposure time of 2-12 seconds. […]
smiles,measurement,value
O=c1c2ccccc2nc(Cc2ccccc2)n1-c1ccccc1,Potency,20 µM (active)
